Our source for the activation, Potency and outcome values is PubChem BioAssay (NCATS).

Inconclusive results are not listed. A structure can be active in one record and inactive in another. Calls of active or inactive are those of the source. Unless noted, the call rests on the fitted dose curve; in most records, active means well fitted curve in the direction sought with a large enough effect; inconclusive means small, poorly fitted or top-dose-only effect, or another doubt; inactive means no such curve, though single readings can be large; an effect the other way counts as inactive or inconclusive.

Experiment [1] can be described thus: qHTS Assay for Identification of Small Molecule Agonists for Hypoxia Response Element Signaling Pathway (AID 914; active means well fitted activation curve with a large enough effect in the signal ratio, with a control signal flat, not every such curve was filed as active; the % refers to the signal ratio; further: % of control where 0% means no effect). The settings on record: ME-180 (cervical carcinoma) HRE-bla reporter, beta-lactamase ratio, CoCl2, 17 h; stronger effect = higher value. The procedure, abridged:
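Compounds in a titration series were added to ME-180 reporter cells alongside an EC50 level of CoCl2. After 17 hours, beta-lactamase activity was read as the 460nm/530nm emission ratio of CCF4, giving AC50 values.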
On the technique in general: In qHTS, concentration-response curves come from the screen itself.

Experiment [2] deals with Muscarinic acetylcholine receptor M1 (Rattus norvegicus) (UniProt P08482). Nature of the experiment: qHTS Assay for Antagonists of Acetylcholine Muscarinic M1 Receptor: Kinetic Measurement of Intracellular Calcium Response (AID 943). Further: nearly all actives have a fitted effect of over 75% in size. Further: potency means the concentration at half of the fitted maximal effect. The settings on record: M1-expressing cells, kinetic intracellular calcium fluorescence; series mostly up to 35.3 µM. The procedure, abridged:
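Intracellular calcium flux, recorded with Fluo-4 in a kinetic plate reader, served as signal; the response to carbachol at EC80 (100 nM final) was taken as maximal over minimal fluorescence after a 10 min compound pre-incubation in rat M1-CHO cells.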

Experiment [3] addresses Pyruvate kinase (Leishmania mexicana) (UniProt Q27686). Nature of the experiment: qHTS Validation Assay for Inhibitors of Leishmania Mexicana Pyruvate Kinase (AID 945).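 Further: 0% = DMSO only neutral control wells.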 Conditions: purified L. mexicana pyruvate kinase, enzyme activity, E451W mutant enzyme; series mostly up to 57.5 µM. The procedure, abridged: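 Pyruvate kinase activity of E451W LmPYK (0.2 nM) was followed as ATP output after 1 h at room temperature with 0.5 mM PEP and 0.1 mM ADP, detected by PKLight luminescence.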

In experiment [4] the target is Pyruvate kinase PKM (Homo sapiens) (UniProt P14618). Kind of experiment: qHTS Assay for Activators of Human Muscle Pyruvate Kinase (AID 954; active means well fitted curve in the direction sought with a large enough effect, not every such curve was filed as active;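 further: 0% = uninhibited enzyme and -100% = no enzyme or full thiadiazolimine inhibition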). Conditions: purified human muscle pyruvate kinase, luciferase-coupled luminescence, 1 h; series mostly up to 57.5 µM. The procedure, abridged:
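Luminescence from a luciferase ATP-detection/stop reagent reported PKM2 activity. Reactions contained 0.1 nM purified human enzyme, 0.5 mM PEP, 0.1 mM ADP and 7 mM MgCl2 at pH 7.2, run 1 h at RT.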

In experiment [5] the target is Alpha-galactosidase (Coffea arabica) (UniProt Q42656). Nature of the experiment: Counterscreen for Glucocerebrosidase Inhibitors: qHTS Assay for Coffee Bean alpha-Galactosidase at pH 4.5 (AID 957).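 Further: plate controls were enzyme alone for no effect and no enzyme for full effect.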 Conditions: purified coffee bean alpha-galactosidase, fluorogenic substrate; series mostly up to 76.9 µM. The procedure, abridged: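 AC50 values derive from Hill-equation modeling of concentration-response data, normalized to no-enzyme and full-activity controls. The pH 4.5 citrate assay used 2 nM coffee bean enzyme and 80 uM fluorogenic substrate for 20 min.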
Sequence of Alpha-galactosidase (Coffea arabica) (Q42656 whole entry, looked up): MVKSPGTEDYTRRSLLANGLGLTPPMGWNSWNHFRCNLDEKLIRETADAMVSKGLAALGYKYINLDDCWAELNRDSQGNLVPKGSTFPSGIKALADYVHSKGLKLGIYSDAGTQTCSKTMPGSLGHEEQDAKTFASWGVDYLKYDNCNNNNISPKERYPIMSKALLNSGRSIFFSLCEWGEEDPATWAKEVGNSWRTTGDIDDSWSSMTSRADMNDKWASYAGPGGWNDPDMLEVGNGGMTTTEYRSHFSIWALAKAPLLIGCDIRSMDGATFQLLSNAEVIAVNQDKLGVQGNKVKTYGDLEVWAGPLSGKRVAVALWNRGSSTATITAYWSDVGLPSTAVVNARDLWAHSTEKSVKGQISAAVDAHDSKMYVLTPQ

Experiment [6] can be described thus: qHTS Assay for Identification of Small Molecule Agonists for Thrombopoietin (TPO) Signaling Pathway (AID 917). Further: potency means the concentration at half of the fitted maximal effect. Conditions: TPO signaling pathway reporter cells, agonist qHTS; series mostly up to 38.5 µM. The procedure, abridged: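 Activators of TPO signaling were sought in murine Ba/F3 cells transfected with the human receptor, using a luciferase gene driven by the Glycoprotein IIb promoter; 24-hr compound exposure at 37 C alongside 26 pM TPO, in IL-3-free medium.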

Experiment [7] concerns the target Muscarinic acetylcholine receptor M1 (Rattus norvegicus) (UniProt P08482). Kind of experiment: qHTS Assay for Antagonists of Acetylcholine Muscarinic M1 Receptor: Measurement of IP-One Response (AID 944). Further: nearly all actives have a fitted effect of over 75% in size. Further: potency means the concentration at half of the fitted maximal effect. The settings on record: CHO-M1 cells, IP-One HTRF, antagonist mode; series mostly up to 46.1 µM. The procedure, abridged:
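Steps: plate transfected CHO-M1 cells overnight; add test compound, 10 min; add carbachol (200 nM, EC80) in stimulation buffer with LiCl; incubate 30 min; add labelled IP1 tracer and anti-IP1 antibody in lysis buffer; read HTRF after 10 min.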

Experiment [8] can be described thus: Confirmation and Secondary Assay for Modulators of Hemoglobin Beta Chain Splicing at IVS2 705 locus (AID 930).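 Further: HeLa cells stably expressing the EGFP-705 splicing reporter; GFP fluorescence per well restored by corrected splicing of the IVS2-705 intron in EGFP; % of control where 0% means no effect.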 Conditions: HeLa EGFP-705 splicing reporter, GFP fluorescence, 48 h; series mostly up to 46.1 µM. The procedure, abridged:
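Assay measures total GFP intensity per well in HeLa EGFP-705 cells after 2 days with compound; mis-splicing normally truncates EGFP, so fluorescence indicates corrected splicing.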

Sequence of Muscarinic acetylcholine receptor M1 (Rattus norvegicus) (P08482 whole entry, looked up): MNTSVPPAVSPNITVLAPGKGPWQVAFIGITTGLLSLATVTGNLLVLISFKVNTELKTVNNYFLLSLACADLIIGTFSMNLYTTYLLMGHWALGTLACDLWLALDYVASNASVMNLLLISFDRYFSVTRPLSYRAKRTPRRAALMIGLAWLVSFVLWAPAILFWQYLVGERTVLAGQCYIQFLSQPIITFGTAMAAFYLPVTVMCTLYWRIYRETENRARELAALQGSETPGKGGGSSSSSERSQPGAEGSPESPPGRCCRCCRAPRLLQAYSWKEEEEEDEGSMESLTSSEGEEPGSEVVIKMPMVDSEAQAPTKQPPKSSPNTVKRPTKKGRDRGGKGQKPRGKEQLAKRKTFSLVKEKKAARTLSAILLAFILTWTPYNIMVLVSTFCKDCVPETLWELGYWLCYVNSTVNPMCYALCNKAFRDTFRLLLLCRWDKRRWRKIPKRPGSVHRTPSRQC
Sequence of Pyruvate kinase (Leishmania mexicana) (Q27686 2-499 E452W): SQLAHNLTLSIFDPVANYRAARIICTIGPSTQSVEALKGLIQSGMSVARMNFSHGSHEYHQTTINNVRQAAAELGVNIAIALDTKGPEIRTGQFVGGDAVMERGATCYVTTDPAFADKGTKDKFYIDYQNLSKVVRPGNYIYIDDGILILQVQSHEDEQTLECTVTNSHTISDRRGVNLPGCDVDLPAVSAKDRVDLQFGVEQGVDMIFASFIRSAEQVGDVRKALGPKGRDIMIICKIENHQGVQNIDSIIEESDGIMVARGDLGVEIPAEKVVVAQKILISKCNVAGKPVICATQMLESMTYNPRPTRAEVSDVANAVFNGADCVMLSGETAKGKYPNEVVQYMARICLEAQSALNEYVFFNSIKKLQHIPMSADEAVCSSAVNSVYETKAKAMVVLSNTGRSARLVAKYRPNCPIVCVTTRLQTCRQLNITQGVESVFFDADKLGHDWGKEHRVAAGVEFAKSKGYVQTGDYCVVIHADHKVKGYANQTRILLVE
Sequence of Pyruvate kinase PKM (Homo sapiens) (P14618 whole entry, looked up): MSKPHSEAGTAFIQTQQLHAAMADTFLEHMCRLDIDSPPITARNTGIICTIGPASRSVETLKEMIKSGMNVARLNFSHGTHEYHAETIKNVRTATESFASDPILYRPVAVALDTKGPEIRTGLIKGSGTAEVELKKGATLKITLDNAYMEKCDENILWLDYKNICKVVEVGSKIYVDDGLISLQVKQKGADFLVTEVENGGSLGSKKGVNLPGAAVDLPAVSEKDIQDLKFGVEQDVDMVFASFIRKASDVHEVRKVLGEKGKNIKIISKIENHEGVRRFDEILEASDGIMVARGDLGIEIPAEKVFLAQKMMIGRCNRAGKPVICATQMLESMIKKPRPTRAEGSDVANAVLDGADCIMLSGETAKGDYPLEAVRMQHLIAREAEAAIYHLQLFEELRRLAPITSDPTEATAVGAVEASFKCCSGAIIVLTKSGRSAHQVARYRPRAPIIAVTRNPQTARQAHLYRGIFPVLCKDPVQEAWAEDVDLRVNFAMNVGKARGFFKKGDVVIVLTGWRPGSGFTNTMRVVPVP

Consider `Nc1ccc(CCN2CCN(c3cccc(C(F)(F)F)c3)CC2)cc1`, for which, in experiment [1], the activation is -27.7% (inactive). Also, in experiment [2], the Potency is 11.2 µM (active). For the same molecule, the Potency result in experiment [3] was “inactive”. The molecule was called inactive in experiment [4] and in experiment [5].
Regarding `CNC(=O)OCC[N+](C)(C)C`, the Potency entry in experiment [6], in experiment [2], in experiment [7] and in experiment [3] was “inactive” throughout. Besides, the result in experiment [4] and in experiment [5] was inactive.
Turning to `O=[N+]([O-])c1ccc2nc(N3CCNCC3)ccc2c1`, in experiment [1], the activation is -10.4% (inactive). In addition, the Potency entry in experiment [7] and in experiment [3] was “inactive” throughout. Further, the result in experiment [4] and in experiment [5] was inactive.
Turning to `CCS(=O)(=O)Nc1cccc(C(=C2CCCCC2)c2cnc[nH]2)c1`, the Potency result in experiment [6], in experiment [7] and in experiment [3] was “inactive” each time. Moreover, the call in experiment [4] and in experiment [5] was inactive.
Regarding `NC(N)=NOCC[C@H](N)C(=O)O`, the Potency result in experiment [6], in experiment [7] and in experiment [3] was “inactive” each time. Besides, the outcome in experiment [4] and in experiment [5] was inactive.
As to `Cc1sc2ccccc2c1CC1=NCCN1`, the Potency entry in experiment [6], in experiment [2], in experiment [7] and in experiment [3] was “inactive” throughout. Besides, the result in experiment [4] and in experiment [5] was inactive.
Take `NNC(=O)c1ccc(O)cc1`: the Potency result in experiment [6], in experiment [2] and in experiment [3] was “inactive” throughout. The call in experiment [4] and in experiment [5] was inactive.
In the case of `CP(=O)(O)C1=CCNCC1`, the Potency entry in experiment [6], in experiment [2], in experiment [7] and in experiment [3] was “inactive” in each case. In addition, the call in experiment [4] and in experiment [5] was inactive.
Consider `NCCCP(=O)(O)O`, for which, in experiment [1], the activation was -8.81% (inactive). Moreover, the Potency entry in experiment [6], in experiment [2] and in experiment [3] was “inactive” in each case. Moreover, the result in experiment [4] and in experiment [5] was inactive.
Take `C[C@@H]1[C@@H]2Cc3ccc(O)cc3[C@@]1(C)CCN2CC1CC1`: the Potency entry in experiment [6] and in experiment [3] was “inactive” throughout. Also, the figures for the Potency in experiment [2] and in experiment [7] were 14.1 µM (active) and 15.8 µM (active), respectively. The outcome in experiment [4] and in experiment [5] was inactive.
Take `Cc1[nH]c2ccc(O)cc2c1CCN`: the Potency entry in experiment [6], in experiment [2], in experiment [7] and in experiment [3] was “inactive” throughout. In addition, the molecule was classed as inactive in experiment [4] and in experiment [5].
`CCCN(CCC)C1Cc2cc(OC)c(OC)cc2C1`: the Potency entry in experiment [6] and in experiment [3] was “inactive” each time. For the same molecule, the Potency was 1.26 µM (active) in experiment [2] and 2.51 µM (active) in experiment [7]. Moreover, the molecule was called inactive in experiment [4] and in experiment [5].
In the case of `Clc1cc(I)cc(Cl)c1NC1=NCCN1`, the Potency entry in experiment [6], in experiment [7] and in experiment [3] was “inactive” in each case. Further, the Potency in experiment [2] was 15.8 µM (active). The molecule was called inactive in experiment [4] and in experiment [5].
With `NC(=O)c1cc(N2CC2)c([N+](=O)[O-])cc1[N+](=O)[O-]`, the Potency result in experiment [6], in experiment [2], in experiment [7] and in experiment [3] was “inactive” throughout. In addition, the call in experiment [4] and in experiment [5] was inactive.
On to `CC(C)NP(=O)(NC(C)C)OP(=O)(NC(C)C)NC(C)C`, for which the Potency result in experiment [6], in experiment [7] and in experiment [3] was “inactive” each time. Also, the outcome in experiment [4] and in experiment [5] was inactive.
As for `N[C@@H](Cn1oc(=O)[nH]c1=O)C(=O)O`, the Potency result in experiment [6], in experiment [7] and in experiment [3] was “inactive” each time. In addition, the result in experiment [4] and in experiment [5] was inactive.
For `COc1ccc2[nH]c3c(c2c1)CCNC3`, the Potency result in experiment [6], in experiment [2], in experiment [7] and in experiment [3] was “inactive” throughout. The molecule was called inactive in experiment [4] and in experiment [5].
`CCCN(CCC)[C@@H]1CCc2cccc(O)c2C1`: the Potency result in experiment [6] and in experiment [3] was “inactive” throughout. The Potency in experiment [2] was 3.98 µM (active) and inactive; in experiment [7] it was 7.08 µM (active) and inactive. Moreover, the call in experiment [4] and in experiment [5] was inactive.
Turning to `CCCn1c(=O)c2[nH]c(C3CCCC3)nc2n(CCCOC(=O)c2ccc(S(=O)(=O)F)cc2)c1=O`, the Potency result in experiment [6] and in experiment [3] was “inactive” each time. In experiment [2], the Potency is 5.01 µM (active). The call in experiment [4] and in experiment [5] was inactive.
Take `O=P(O)(O)C(Cl)(Cl)P(=O)(O)O`: the Potency entry in experiment [6], in experiment [2], in experiment [7] and in experiment [3] was “inactive” each time. Besides, the result in experiment [4] and in experiment [5] was inactive.
Consider `N#CCCN`, for which, in experiment [1], the activation is 19.4% (inactive). Besides, the Potency result in experiment [6], in experiment [2], in experiment [7] and in experiment [3] was “inactive” throughout. For the same molecule, the result in experiment [4] and in experiment [5] was inactive.
For `C[N+](C)(C)CCOC(=O)CBr`, the activation in experiment [1] was 16.2% (inactive). The Potency result in experiment [6], in experiment [7] and in experiment [3] was “inactive” throughout. Also, the molecule was classed as inactive in experiment [4] and in experiment [5].
In the case of `CCCn1c(C)c(C(=O)c2ccc3ccccc3c2)c2ccccc21`, in experiment [6], the Potency was 10 µM (active). Further, the Potency entry in experiment [7] and in experiment [3] was “inactive” each time. The call in experiment [4] and in experiment [5] was inactive.
As to `OCc1cnc[nH]1`, the Potency entry in experiment [6], in experiment [2], in experiment [7] and in experiment [3] was “inactive” throughout. Also, the call in experiment [4] and in experiment [5] was inactive.
`COc1ccc2[nH]cc(CCN)c2c1`: the Potency result in experiment [6], in experiment [2], in experiment [7] and in experiment [3] was “inactive” throughout. Moreover, the molecule was classed as inactive in experiment [8], in experiment [4] and in experiment [5].
Regarding `C[N+](C)(C)CC#CCN1CCCC1=O`, the Potency result in experiment [6], in experiment [2], in experiment [7] and in experiment [3] was “inactive” throughout. Besides, the molecule was called inactive in experiment [4] and in experiment [5].
